Binding signal data for eight sequences are collected here from publication PMC7862700, “An all-to-all approach to the identification of sequence-specific readers for epigenetic DNA modifications on cytosine”.

Assay in all cases: DAPPL (digital affinity profiling via proximity ligation, sequencing); 10 mM Tris-HCl pH 7.5, 50 mM NaCl, 1 mM DTT, 4% glycerol, room temperature, 30 min; GST-TFs on glutathione beads, 16-mer random dsDNA library, 0.1% formaldehyde crosslink after washing; high values mean tight binding
Holding throughout (conditions): protein: recombinant; tags: N-terminal GST; dsDNA, one strand shown

Assay [1] deals with T1, FLI1 (Homo sapiens, UniProt Q01543 1-452).
T1 sequence: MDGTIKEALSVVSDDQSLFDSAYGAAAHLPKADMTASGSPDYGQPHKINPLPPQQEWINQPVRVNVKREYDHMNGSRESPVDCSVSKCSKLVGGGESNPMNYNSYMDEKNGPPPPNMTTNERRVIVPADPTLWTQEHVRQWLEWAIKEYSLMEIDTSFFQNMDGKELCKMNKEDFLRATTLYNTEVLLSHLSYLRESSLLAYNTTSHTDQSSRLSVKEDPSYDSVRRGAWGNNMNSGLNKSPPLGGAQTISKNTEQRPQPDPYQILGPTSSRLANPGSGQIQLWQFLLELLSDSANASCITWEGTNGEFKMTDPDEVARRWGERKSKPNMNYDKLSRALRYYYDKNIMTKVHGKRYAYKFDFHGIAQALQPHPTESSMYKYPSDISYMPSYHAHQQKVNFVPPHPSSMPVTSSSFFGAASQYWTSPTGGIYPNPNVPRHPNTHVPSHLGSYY
The method in brief:
(§1)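 Human transcription factors were made in yeast as GST fusions, captured on glutathione beads and barcoded with DNA. With a tag-only sample included, the pool was incubated with 200 nmole of a random double-stranded 16-mer DNA library in Tris/NaCl/DTT/glycerol buffer at room temperature for 30 min, then crosslinked with 0.1% formaldehyde after washing, ligated by proximity, amplified and sequenced. For binding signal, each hexamer's read frequency for a factor is divided by its frequency for the tag-only sample.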

For assay [2], the target named is T2, ELK1 (Homo sapiens, UniProt P19419 1-428).
T2 sequence: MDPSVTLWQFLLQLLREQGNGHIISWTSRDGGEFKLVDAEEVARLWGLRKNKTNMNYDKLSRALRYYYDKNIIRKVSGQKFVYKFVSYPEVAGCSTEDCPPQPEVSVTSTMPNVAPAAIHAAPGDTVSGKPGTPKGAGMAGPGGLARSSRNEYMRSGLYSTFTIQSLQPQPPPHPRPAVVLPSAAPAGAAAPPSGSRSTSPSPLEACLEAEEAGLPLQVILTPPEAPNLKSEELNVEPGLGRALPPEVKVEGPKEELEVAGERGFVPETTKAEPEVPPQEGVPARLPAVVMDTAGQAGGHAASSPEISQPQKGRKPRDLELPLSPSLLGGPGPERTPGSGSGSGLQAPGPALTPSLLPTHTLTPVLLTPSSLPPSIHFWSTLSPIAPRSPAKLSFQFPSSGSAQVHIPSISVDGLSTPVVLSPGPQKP
Summed up:
as §1

For assay [3], the target named is T3, GABPA (Homo sapiens, UniProt Q06546 1-454).
T3 sequence: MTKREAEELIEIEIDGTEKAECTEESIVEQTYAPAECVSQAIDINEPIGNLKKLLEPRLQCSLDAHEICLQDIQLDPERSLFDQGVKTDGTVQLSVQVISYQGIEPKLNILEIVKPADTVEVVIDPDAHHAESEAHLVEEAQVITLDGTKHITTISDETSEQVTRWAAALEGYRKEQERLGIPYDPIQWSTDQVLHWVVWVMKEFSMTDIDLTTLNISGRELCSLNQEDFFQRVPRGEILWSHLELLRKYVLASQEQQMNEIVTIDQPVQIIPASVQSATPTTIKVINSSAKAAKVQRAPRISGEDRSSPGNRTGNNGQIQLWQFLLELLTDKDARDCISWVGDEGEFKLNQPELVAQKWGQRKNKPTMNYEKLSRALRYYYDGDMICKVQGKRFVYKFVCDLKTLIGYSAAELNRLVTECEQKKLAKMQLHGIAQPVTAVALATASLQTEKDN
Summed up: as §1

Assay [4] has as its target T4, ERG (Homo sapiens, UniProt P11308 1-479).
T4 sequence: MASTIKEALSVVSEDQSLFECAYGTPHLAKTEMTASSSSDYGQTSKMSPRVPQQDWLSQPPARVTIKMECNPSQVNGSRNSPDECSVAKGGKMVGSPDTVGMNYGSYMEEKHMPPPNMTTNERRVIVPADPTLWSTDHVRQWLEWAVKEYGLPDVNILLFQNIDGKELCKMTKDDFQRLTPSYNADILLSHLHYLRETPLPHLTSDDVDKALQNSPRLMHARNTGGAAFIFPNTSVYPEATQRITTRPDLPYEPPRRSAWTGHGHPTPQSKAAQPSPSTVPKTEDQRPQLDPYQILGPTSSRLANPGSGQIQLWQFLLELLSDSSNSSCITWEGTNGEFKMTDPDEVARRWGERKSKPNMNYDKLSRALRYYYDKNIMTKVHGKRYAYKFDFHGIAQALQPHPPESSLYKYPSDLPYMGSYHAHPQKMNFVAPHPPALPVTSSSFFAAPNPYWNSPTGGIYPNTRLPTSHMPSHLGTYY
The method in brief: as §1

In assay [5] the target is ELF1 (Homo sapiens, UniProt P32519 1-619). The method in brief:
as §1

The target of assay [6] is T5, EHF (Homo sapiens, UniProt Q9NZC4 1-300).
T5 sequence: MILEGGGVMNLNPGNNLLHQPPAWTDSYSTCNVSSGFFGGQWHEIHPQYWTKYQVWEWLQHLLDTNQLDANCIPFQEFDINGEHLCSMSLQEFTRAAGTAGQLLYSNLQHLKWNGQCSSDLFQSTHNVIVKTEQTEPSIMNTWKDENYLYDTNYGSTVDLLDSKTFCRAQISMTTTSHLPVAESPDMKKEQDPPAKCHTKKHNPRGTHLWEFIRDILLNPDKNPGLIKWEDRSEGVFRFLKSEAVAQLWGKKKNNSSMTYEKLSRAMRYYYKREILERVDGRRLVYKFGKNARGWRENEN
The method in brief: as §1

The target in assay [7] is SPI1 (Homo sapiens, UniProt P17947 1-270). Summed up:
as §1

Assay [8] concerns the target SPIB (Homo sapiens, UniProt Q01892 1-262). Summed up:
as §1

The target in assay [9] is T6, ELK3 (Homo sapiens, UniProt P41970 1-407).
T6 sequence: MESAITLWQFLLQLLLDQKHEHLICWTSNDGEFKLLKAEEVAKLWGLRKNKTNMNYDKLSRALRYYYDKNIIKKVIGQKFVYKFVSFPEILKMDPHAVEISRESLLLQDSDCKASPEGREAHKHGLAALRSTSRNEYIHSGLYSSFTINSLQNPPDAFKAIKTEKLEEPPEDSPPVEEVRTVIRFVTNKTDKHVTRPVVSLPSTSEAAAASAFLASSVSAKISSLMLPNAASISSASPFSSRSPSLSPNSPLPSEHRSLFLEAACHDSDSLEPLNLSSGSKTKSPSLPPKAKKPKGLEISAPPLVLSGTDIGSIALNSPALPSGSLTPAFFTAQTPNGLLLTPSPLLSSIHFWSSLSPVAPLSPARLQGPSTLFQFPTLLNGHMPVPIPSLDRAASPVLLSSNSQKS
The method in brief:
as §1

Sequence of SPIB (Q01892 whole entry): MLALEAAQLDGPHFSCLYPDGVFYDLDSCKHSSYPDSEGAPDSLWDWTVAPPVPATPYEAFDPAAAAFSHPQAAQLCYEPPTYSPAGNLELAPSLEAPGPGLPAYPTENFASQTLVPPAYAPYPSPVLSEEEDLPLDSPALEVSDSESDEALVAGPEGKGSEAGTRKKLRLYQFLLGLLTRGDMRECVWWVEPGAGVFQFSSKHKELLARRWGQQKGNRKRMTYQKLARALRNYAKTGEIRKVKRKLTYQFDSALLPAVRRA
Sequence of ELF1 (P32519 whole entry): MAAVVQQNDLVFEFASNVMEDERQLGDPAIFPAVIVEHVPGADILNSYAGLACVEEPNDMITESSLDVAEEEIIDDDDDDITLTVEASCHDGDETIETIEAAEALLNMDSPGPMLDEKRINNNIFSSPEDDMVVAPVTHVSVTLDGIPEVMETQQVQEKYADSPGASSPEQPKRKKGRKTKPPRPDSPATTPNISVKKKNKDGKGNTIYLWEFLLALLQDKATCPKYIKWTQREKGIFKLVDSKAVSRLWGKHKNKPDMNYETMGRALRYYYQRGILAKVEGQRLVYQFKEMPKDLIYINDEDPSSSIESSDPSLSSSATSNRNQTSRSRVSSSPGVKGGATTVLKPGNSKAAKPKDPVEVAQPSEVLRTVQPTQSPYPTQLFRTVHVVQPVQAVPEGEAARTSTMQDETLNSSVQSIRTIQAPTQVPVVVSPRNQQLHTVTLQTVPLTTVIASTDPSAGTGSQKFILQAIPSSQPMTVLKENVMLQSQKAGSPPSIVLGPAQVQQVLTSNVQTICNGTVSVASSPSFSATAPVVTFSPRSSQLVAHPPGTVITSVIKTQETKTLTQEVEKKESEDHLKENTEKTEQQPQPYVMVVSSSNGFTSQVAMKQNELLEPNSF

TCCTTA: the binding signal in assay [1] was 1.6 fold enrichment (6-mer frequency, TF over GST control); in assay [2], 1.38 fold enrichment (6-mer frequency, TF over GST control); in [3] it was 1.57 fold enrichment (6-mer frequency, TF over GST control); in assay [4], 1.55 fold enrichment (6-mer frequency, TF over GST control); in assay [5], 1.66 fold enrichment (6-mer frequency, TF over GST control); in assay [6] it was 1.71 fold enrichment (6-mer frequency, TF over GST control). Besides, the binding signal in assay [7] was 1.78 fold enrichment (6-mer frequency, TF over GST control); in assay [8] it was 1.7 fold enrichment (6-mer frequency, TF over GST control); in [9], 1.4 fold enrichment (6-mer frequency, TF over GST control).
Regarding ATTGTC, the binding signal was 1.17 fold enrichment (6-mer frequency, TF over GST control) in assay [1]; 1.07 fold enrichment (6-mer frequency, TF over GST control) in assay [2]; 1.16 fold enrichment (6-mer frequency, TF over GST control) in assay [3]; 1.13 fold enrichment (6-mer frequency, TF over GST control) in assay [4]; 1.13 fold enrichment (6-mer frequency, TF over GST control) in [5]; 1.08 fold enrichment (6-mer frequency, TF over GST control) in assay [6]. Also, the binding signal in [7] was 1.05 fold enrichment (6-mer frequency, TF over GST control); in [8] it was 1.14 fold enrichment (6-mer frequency, TF over GST control); in [9] it was 1.35 fold enrichment (6-mer frequency, TF over GST control).
Regarding AACTTC, the binding signal in [1] was 2.4 fold enrichment (6-mer frequency, TF over GST control); in [2] it was 2.53 fold enrichment (6-mer frequency, TF over GST control); in assay [3], 2.41 fold enrichment (6-mer frequency, TF over GST control); in assay [4], 2.73 fold enrichment (6-mer frequency, TF over GST control); in [5] it was 2.47 fold enrichment (6-mer frequency, TF over GST control); in assay [6], 2.5 fold enrichment (6-mer frequency, TF over GST control). The binding signal in assay [7] was 3.04 fold enrichment (6-mer frequency, TF over GST control); in assay [8], 2.77 fold enrichment (6-mer frequency, TF over GST control); in assay [9], 2.72 fold enrichment (6-mer frequency, TF over GST control).
Turning to GATCCC, the binding signal in assay [1] was 1.16 fold enrichment (6-mer frequency, TF over GST control); in [2], 1.16 fold enrichment (6-mer frequency, TF over GST control); in [3], 1.15 fold enrichment (6-mer frequency, TF over GST control); in assay [4], 1.23 fold enrichment (6-mer frequency, TF over GST control); in assay [5], 1.27 fold enrichment (6-mer frequency, TF over GST control); in assay [6], 1.17 fold enrichment (6-mer frequency, TF over GST control). In addition, the binding signal is 1.11 fold enrichment (6-mer frequency, TF over GST control) in assay [7]; 1.17 fold enrichment (6-mer frequency, TF over GST control) in assay [8]; 1.14 fold enrichment (6-mer frequency, TF over GST control) in assay [9].
In the case of CGTCCG, the binding signal in assay [1] is 1.31 fold enrichment (6-mer frequency, TF over GST control); in [2], 1.27 fold enrichment (6-mer frequency, TF over GST control); in assay [3] it was 1.24 fold enrichment (6-mer frequency, TF over GST control); in assay [4], 1.27 fold enrichment (6-mer frequency, TF over GST control); in assay [5], 1.28 fold enrichment (6-mer frequency, TF over GST control); in assay [6], 1.36 fold enrichment (6-mer frequency, TF over GST control). The binding signal was 1.08 fold enrichment (6-mer frequency, TF over GST control) in assay [7]; 1.41 fold enrichment (6-mer frequency, TF over GST control) in assay [8]; 1.36 fold enrichment (6-mer frequency, TF over GST control) in [9].
Turning to CGACAT, the binding signal in [1] was 1.37 fold enrichment (6-mer frequency, TF over GST control); in assay [2], 1.23 fold enrichment (6-mer frequency, TF over GST control); in assay [3], 1.25 fold enrichment (6-mer frequency, TF over GST control); in assay [4] it was 1.31 fold enrichment (6-mer frequency, TF over GST control); in assay [5], 1.25 fold enrichment (6-mer frequency, TF over GST control); in assay [6] it was 1.26 fold enrichment (6-mer frequency, TF over GST control). Also, the binding signal in assay [7] was 1.27 fold enrichment (6-mer frequency, TF over GST control); in [8] it was 1.3 fold enrichment (6-mer frequency, TF over GST control); in assay [9], 1.4 fold enrichment (6-mer frequency, TF over GST control).
In the case of CTGACA, the binding signal in assay [1] is 1.19 fold enrichment (6-mer frequency, TF over GST control); in [2], 1.18 fold enrichment (6-mer frequency, TF over GST control); in assay [3], 1.2 fold enrichment (6-mer frequency, TF over GST control); in assay [4], 1.22 fold enrichment (6-mer frequency, TF over GST control); in assay [5], 1.27 fold enrichment (6-mer frequency, TF over GST control); in assay [6], 1.32 fold enrichment (6-mer frequency, TF over GST control). In addition, the binding signal in [7] was 1.26 fold enrichment (6-mer frequency, TF over GST control); in assay [8], 1.17 fold enrichment (6-mer frequency, TF over GST control); in assay [9], 1.24 fold enrichment (6-mer frequency, TF over GST control).
As to CGCCGC, the binding signal was 1.35 fold enrichment (6-mer frequency, TF over GST control) in [1]; 1.1 fold enrichment (6-mer frequency, TF over GST control) in assay [2]; 1.19 fold enrichment (6-mer frequency, TF over GST control) in [3]; 1.06 fold enrichment (6-mer frequency, TF over GST control) in [4]; 1.14 fold enrichment (6-mer frequency, TF over GST control) in [5]; 1.27 fold enrichment (6-mer frequency, TF over GST control) in assay [6]. The binding signal in assay [7] was 1.11 fold enrichment (6-mer frequency, TF over GST control); in assay [8] it was 1.11 fold enrichment (6-mer frequency, TF over GST control); in [9], 1.32 fold enrichment (6-mer frequency, TF over GST control).
